Hits are enriched below; roughly 4.7% of the tested compounds scored in any of these assays.
Cav32 inh – human Cav3.2 channel inhibition, primary screen | O95180 | Cav3.2-expressing cells, Fluo-4 calcium fluorescence FDSS; stronger effect = lower value | B-score at 10 µM | 100,000 tested, 4% active | AID 449739;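 active means single-dose well whose peak fluorescence ratio is a statistical outlier from its plate by either plate-standardised score or position-corrected B-score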
sdo1 growth – sdo1-depleted yeast growth rescue; S. cerevisiae sdo1-depleted JHY4D growth rescue, OD600 30 h; stronger effect = higher value; pdr5 snq2 efflux-pump mutant strain; z-score at 10 µM; 140,000 tested, 0.21% active; AID 817;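 active means z-score above 3 at both the 24 hr and the 30 hr optical density reads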
hDAT+cocaine – human DAT dopamine uptake with cocaine, either direction. LLC-PK1 hDAT cells, [14C]-dopamine uptake with cocaine IC80; actives deviate in either direction. B-score at 10 µM. 110,000 tested, 1.3% active;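 active means Z score or B-score, a plate-position-corrected score, falls beyond the plate's 99.7% confidence bounds, in either direction; inactive means both scores lie inside the 99.7% bounds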
Target sequence (Q01959 whole entry, looked up): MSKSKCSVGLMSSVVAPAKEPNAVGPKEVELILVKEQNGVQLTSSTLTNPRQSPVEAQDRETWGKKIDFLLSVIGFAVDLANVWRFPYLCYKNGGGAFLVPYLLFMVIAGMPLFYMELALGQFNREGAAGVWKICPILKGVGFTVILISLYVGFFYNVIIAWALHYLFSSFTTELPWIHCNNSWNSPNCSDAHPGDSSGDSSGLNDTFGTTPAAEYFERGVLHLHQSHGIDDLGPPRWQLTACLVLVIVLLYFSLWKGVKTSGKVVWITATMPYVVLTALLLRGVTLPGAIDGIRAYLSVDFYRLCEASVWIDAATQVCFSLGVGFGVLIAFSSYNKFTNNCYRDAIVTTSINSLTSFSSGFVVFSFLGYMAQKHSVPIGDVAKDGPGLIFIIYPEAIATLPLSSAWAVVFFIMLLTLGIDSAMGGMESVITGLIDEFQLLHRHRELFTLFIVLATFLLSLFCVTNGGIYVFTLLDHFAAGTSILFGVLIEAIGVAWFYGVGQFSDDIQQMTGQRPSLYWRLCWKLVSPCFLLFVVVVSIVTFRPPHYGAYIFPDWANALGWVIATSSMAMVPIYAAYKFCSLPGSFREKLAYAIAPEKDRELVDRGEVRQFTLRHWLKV
Pyk2 oligo antag – Pyk2 (human) oligomerization antagonism | Q293 cells, Pyk2 FERM NanoBiT luminescence; stronger effect = lower value | Q14289 | z-score (the deposit names both 25 µM and 10 µM) | 99,000 tested, 0.83% active;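 active means Z-score of -3 or lower, scaled per plate to the spread of control and sample wells; inactive means z-score above -3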;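 further: negative z-score means lost luminescence so less FERM oligomerization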
Plk1 PBD FP – blocks phosphopeptide binding to human Plk1 polo box domain; P53350; Plk1 PBD phosphopeptide binding, fluorescence polarization; inhibition, %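 (tested at about 20 µM)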; 97,000 tested, 0.13% active; AID 693; in the data active means inhibition above about 34%, passing the limit was not always enough
PLK1 inh – blocks human PLK1 kinase activity. inhibition, % at 10 µM. recombinant PLK1 kinase, TR-FRET peptide phosphorylation. P53350. 97,000 tested, 0.53% active;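 active means inhibition of 50% or more in the single-concentration screen; inactive means inhibition below 50%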
Numbers stand for hits; i = inactive; nt = no result shown.

SMILES	Cav32 inh	sdo1 growth	hDAT+cocaine	Pyk2 oligo antag	Plk1 PBD FP	PLK1 inh
N#CC1=C(N)Nc2nc3ccccc3n2C1c1ccc(Cl)cc1 (stereo not given)	nt	i	nt	nt	nt	nt
COC(=O)c1ccc(C)c(NS(=O)(=O)c2ccc(OC)cc2)c1	i	i	i	i	i	i
COc1ccc(-c2nc3ccccn3c2NCc2ccc3c(c2)OCO3)cc1	-4	i	i	i	i	i
CC1=C(C(=O)OC2CCCC2)C(c2ccc(C)o2)C2=C(CC(c3cccs3)CC2=O)N1 (stereo not given)	-5.89	i	i	i	i	i
CCCc1[nH]n(-c2ccc(F)cc2)c(=O)c1C=Nc1ccc(C)cc1	nt	i	nt	nt	nt	nt
COC(=O)C(NC(=O)c1ccc(C)cc1)(Nc1cccc(C)n1)C(F)(F)F (stereo not given)	-4.62	i	i	i	i	i
COc1ccc(C(=O)CC(=O)C(=O)NCCc2cccc(C)c2)cc1	nt	i	nt	nt	nt	nt
C/C(Cc1ccccc1)=N\NC(=O)CNC(=O)c1ccccc1Br	nt	i	nt	nt	nt	nt
O=C1N2CCCc3cccc(c32)C12Nc1ccccc1S2 (stereo not given)	i	i	i	i	i	i
Cc1ccc(CNC(=O)c2nnn(-c3cccc(C)c3)c2N)cc1	-5.44	i	i	i	i	i
COC(=O)c1ccc(C)c(NS(=O)(=O)c2ccc(C)c([N+](=O)[O-])c2)c1	-5.46	i	i	i	i	i
O=C(COc1ccc2ccccc2c1)Nc1ccc2c3c(cccc13)CC2	nt	i	nt	nt	nt	nt
C=C(C)COc1ccc(-c2[nH]ncc2Oc2cccc(OC)c2)c(O)c1	i	i	i	-3.6	i	i
Cc1cc(C)c2cc(CN(Cc3nnnn3C3CCCCC3)CC3CCCO3)c(=O)[nH]c2c1 (stereo not given)	i	i	i	i	i	i
CCOC(=O)c1[nH]c2ccc(OCC)cc2c1CCCN1C(=O)c2ccccc2C1=O	nt	i	nt	nt	nt	nt
CC(C)(C)n1nnnc1C(c1cccs1)N1CCCC2(CCCCC2)C1 (stereo not given)	i	i	i	i	i	i
FC(F)(F)c1cnc(-c2cnc3c(-c4ccc(Cl)cc4)cnn3c2)c(Cl)c1	nt	i	nt	i	i	i
C=CCn1c(SCc2c(Cl)cccc2Cl)nnc1-c1cccnc1	i	i	i	i	i	i
COc1cccc(C(=O)Nc2ccc(Cl)c(C(F)(F)F)c2)c1	-5.1	i	i	i	i	i
Cc1c(C(=O)N/N=C/c2cccs2)nc2ccccn12	nt	i	nt	nt	nt	nt
O=C(Nc1ccc(F)cc1)NC1(C(=O)NCc2ccco2)CCCCC1	i	i	i	i	i	i
Cc1ccc(C(=O)c2c(C)oc3c2C(=O)C(=O)c2ccccc2-3)cc1	i	i	i	-3.8	i	i
CC(=O)Nc1ccc(N=Nc2ccc(O)cc2)cc1	nt	i	nt	nt	nt	nt
O=C(Nc1ccc(Cl)cc1)C1CCCN(S(=O)(=O)c2cnc[nH]2)C1 (stereo not given)	i	i	i	nt	i	i
CC(NC(=O)C12CC3CC(CC(C3)C1)C2)c1ccc2c(c1)OCCO2 (stereo not given)	3.5	i	i	i	i	i
SMILES	Cav32 inh	sdo1 growth	hDAT+cocaine	Pyk2 oligo antag	Plk1 PBD FP	PLK1 inh
Cc1nn(-c2ccccc2)c(Cl)c1/C=C1\SC(=S)NC1=O	-4.48	i	-4.41	i	i	i
CC(C)Cc1nc(N2CCN(C(=O)c3ccco3)CC2)c(C#N)c2c1CCC2	-7.88	i	i	i	i	i
CC(OC(=O)CN(C)S(=O)(=O)c1ccc(Cl)cc1)C(=O)Nc1cccc(Cl)c1 (stereo not given)	-6.59	i	i	i	i	i
CC(C)Cc1nc(N2CCN(C(=O)C(C)C)CC2)c(C#N)c2c1CCC2	-5.74	i	i	i	i	i
Cc1cc(C(=O)NCC(=O)OCC(=O)N(C(C)C)C(C)C)ccc1[N+](=O)[O-]	nt	i	nt	nt	nt	nt
Cc1ccc(Cn2c(CN(C)Cc3ccccc3)nc3c2c(=O)n(C)c(=O)n3C)cc1	-5.2	i	i	i	i	i
Nc1c(-c2ccccc2)cnn1-c1cccc([N+](=O)[O-])c1	i	i	i	i	i	i
FC(F)Sc1ccc(NC(=S)NCC2CCCCC2)cc1	-5.7	i	i	i	i	i
Brc1cc(Br)c2nc(-c3cccs3)ccc2c1	i	i	i	i	i	i
N#Cc1c(N2CCN(C(=O)c3ccccc3)CC2)nc(-c2ccccc2)c2c1CCCC2	-4.85	i	i	i	i	i
CCc1nc2ccccc2c(C(=O)OCC(=O)Nc2cccc(S(=O)(=O)N3CCOCC3)c2)c1C	i	i	i	-4.7	i	i
Cc1cc2c3c(c1)C1(SCC(=O)N1c1ccc(F)cc1)C(=O)N3C(C)(C)CC2C (stereo not given)	-3.4	i	i	i	i	i
CCCN(CCC)C(=O)CSc1nc2ccccc2c(=O)n1CC1COc2ccccc2O1 (stereo not given)	-5.9	i	i	i	i	i
CCc1ccccc1NC(=O)/C(=C/c1ccco1)c1ccccc1	-5.54	i	i	i	i	i
COc1ccccc1-c1nnc2sc(-c3ccc(N(C)C)cc3)nn12	nt	i	nt	-3.39	nt	nt
CCCCOc1ccc(C2OC34CCCCC3C(C#N)(C#N)C2(C#N)C(=N)O4)cc1 (stereo not given)	i	i	i	i	i	i
CP(C)(=O)CCP(=O)(c1ccccc1)c1ccccc1	nt	i	nt	nt	nt	nt
O=C(NS(=O)(=O)Oc1ccc(Cl)cc1)OC[C@@H]1CCCN2CCCC[C@H]12	nt	i	nt	nt	nt	nt
O=[N+]([O-])c1ccc(-n2nncc2-c2ccc(Cl)cc2)cc1	i	i	i	i	i	i
COc1cc(C(=O)NCCc2cn3ccc(C)cc3n2)cc(OC)c1OC	i	i	i	nt	i	i
COc1cccc(Cn2cnc3c(NS(=O)(=O)c4ccc(Cl)cc4)c(C)c(C)cc32)c1	i	i	i	i	i	i
C(=C\c1ccccc1)/CSc1nnc(-c2ccccn2)n1Cc1ccco1	-5.47	i	i	i	i	i
COc1ccc(S(=O)(=O)N2CCOC2CNC(=O)C(=O)NCCc2c[nH]c3ccccc23)cc1C (stereo not given)	-3.5	i	i	nt	nt	nt
CCN(CC)S(=O)(=O)c1ccc(NC(=O)COC(=O)CNS(=O)(=O)/C=C/c2ccccc2)cc1	nt	i	nt	nt	nt	nt
COC(=O)[C@@]1(Cc2ccc(OC)cc2)[C@H]2c3cc(C(=O)N4CCCC4)n(CCc4c[nH]c5ccc(O)cc45)c3C[C@H]2CN1C(=O)c1ccccc1	i	i	i	nt	nt	nt
SMILES	Cav32 inh	sdo1 growth	hDAT+cocaine	Pyk2 oligo antag	Plk1 PBD FP	PLK1 inh
OC1CCCN(c2c3c(nc4cc(-c5cccc(Cl)c5)nn24)CCC3)C1 (stereo not given)	i	i	i	-3.2	i	i
CC(C)Cn1c(SCC(=O)c2ccc(Cl)s2)nnc1-c1ccco1	-5.6	i	i	i	i	i
COc1ccccc1NC(=O)Cc1noc(CSc2cc(C)c3ccccc3n2)n1	-6.95	i	i	i	i	i
CCc1nc(N)c(C#N)c(-c2ccc(O)c(OC)c2)c1C	i	i	i	i	i	i
CCOC(=O)c1nnn(CC(=O)N2N=C(c3cccc4ccccc34)CC2c2ccccc2)c1C(=O)OCC (stereo not given)	-5.51	i	i	i	i	i
Cc1cc(C)n(-c2nnc(C)n2/N=C/c2ccco2)n1	i	i	i	i	i	i
CCOC(=O)CSC(C)C(=O)Nc1nnc(C(C)C)s1 (stereo not given)	i	i	i	nt	i	64.1

Screening data (PubChem)
